Consider 14 targets from the supplement of paper PMC10849652.

Of roughly 8,800 targets only a part is listed; those with a hit were picked by preference. About 0.5% of all pairs of compound and target were hits. Unmarked numbers belong to inactive results.

Test in all cases: log2 fold change, soluble protein after heating vs DMSO (PISA); higher = thermal stabilisation; K562 lysate, 10 uM; active = over 0.2 and 3.5 SD of the protein, either way, in both replicates (recomputed)
Compound in one test: CS(=O)(=O)CCNCc1ccc(-c2ccc3ncnc(Nc4ccc(OCc5cccc(F)c5)c(Cl)c4)c3c2)o1 [lapatinib]
The gist of the method: (§1)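 The values are log-two fold changes in thermal stability compared with solvent controls and come from duplicates. They were obtained by TMTpro 16plex LC-MS/MS, with channel sums equalised, on the supernatant after 21,000xg for 90 min. That supernatant came from crude K562 extract at 1 mg/mL protein treated with 10 μM compound for 30 min, heated for 3 min across 48°C-58°C, pooled and brought to 0.5% NP-40 at 4°C.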

Compound in another test: CS(=O)(=O)N1CCN(Cc2cc3nc(-c4cccc5[nH]ncc45)nc(N4CCOCC4)c3s2)CC1 [pictilisib]
The essentials: as §1

Compound in the next test: C[C@@H](Oc1cc(-c2cnn(C3CCNCC3)c2)cnc1N)c1c(Cl)ccc(F)c1Cl [crizotinib]
The gist of the method: as §1

Compound in test [1]: C[C@H](C1=CC=C(C=C1)C(=O)NC2=C3C=CNC3=NC=C2)N
The essentials:
as §1

Compound in the next test: C[C@H](Nc1ncnc2nc[nH]c12)c1cc2cccc(Cl)c2c(=O)n1-c1ccccc1 [duvelisib]
The essentials: as §1

Compound in another test: Cc1cc(Nc2cc(CN3CCOCC3)c3nc(C)c(Cc4ccc(Cl)cc4F)n3n2)n[nH]1 [gandotinib]
The gist of the method: as §1

Compound in the next test: Cc1cc(Nc2cc(N3CCN(C)CC3)nc(Sc3ccc(NC(=O)C4CC4)cc3)n2)n[nH]1 [tozasertib]
The essentials:
as §1

Compound in the next test: Cc1ccc(-n2nc(C(C)(C)C)cc2NC(=O)Nc2ccc(OCCN3CCOCC3)c3ccccc23)cc1 [doramapimod]
The gist of the method: as §1

Compound in a further test: Cc1ccc(NC(=O)c2ccc(CN3CC[C@H](N(C)C)C3)c(C(F)(F)F)c2)cc1Nc1nccc(-c2cncnc2)n1 [bafetinib]
The essentials: as §1

Compound in test [2]: Cc1cccc(CC(=O)N2CCc3c2ccc(-c2cn(C)c4ncnc(N)c24)c3F)n1
The gist of the method:
as §1

UniProt P28288, sequence (P28288 whole entry, looked up): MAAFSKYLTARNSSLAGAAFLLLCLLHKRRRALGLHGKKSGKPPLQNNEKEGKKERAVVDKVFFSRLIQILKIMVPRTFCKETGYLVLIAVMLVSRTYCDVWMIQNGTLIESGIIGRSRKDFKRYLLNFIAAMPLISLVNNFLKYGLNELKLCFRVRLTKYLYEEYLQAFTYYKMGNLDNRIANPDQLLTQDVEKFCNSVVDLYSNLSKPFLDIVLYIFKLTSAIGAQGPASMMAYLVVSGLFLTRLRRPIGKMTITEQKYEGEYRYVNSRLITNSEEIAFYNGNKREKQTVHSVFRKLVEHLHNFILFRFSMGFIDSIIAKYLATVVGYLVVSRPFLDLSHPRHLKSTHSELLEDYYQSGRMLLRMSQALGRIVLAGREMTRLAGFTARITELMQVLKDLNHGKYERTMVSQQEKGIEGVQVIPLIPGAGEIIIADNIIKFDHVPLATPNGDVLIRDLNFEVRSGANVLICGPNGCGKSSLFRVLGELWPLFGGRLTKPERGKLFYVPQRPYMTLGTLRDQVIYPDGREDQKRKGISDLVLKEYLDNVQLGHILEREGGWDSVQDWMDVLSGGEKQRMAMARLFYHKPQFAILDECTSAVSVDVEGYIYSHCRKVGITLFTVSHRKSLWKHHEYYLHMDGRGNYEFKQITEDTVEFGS
UniProt Q13155, sequence (Q13155 whole entry, looked up): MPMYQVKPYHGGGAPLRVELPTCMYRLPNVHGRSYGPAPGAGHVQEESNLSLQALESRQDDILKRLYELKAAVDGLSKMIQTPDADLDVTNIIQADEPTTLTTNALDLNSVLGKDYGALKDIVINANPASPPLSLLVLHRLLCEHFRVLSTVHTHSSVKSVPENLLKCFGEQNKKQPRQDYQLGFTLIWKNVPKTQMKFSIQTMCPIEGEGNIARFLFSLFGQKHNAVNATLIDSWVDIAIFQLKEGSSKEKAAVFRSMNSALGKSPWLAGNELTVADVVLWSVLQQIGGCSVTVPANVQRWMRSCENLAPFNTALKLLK
UniProt P30837, sequence (P30837 whole entry, looked up): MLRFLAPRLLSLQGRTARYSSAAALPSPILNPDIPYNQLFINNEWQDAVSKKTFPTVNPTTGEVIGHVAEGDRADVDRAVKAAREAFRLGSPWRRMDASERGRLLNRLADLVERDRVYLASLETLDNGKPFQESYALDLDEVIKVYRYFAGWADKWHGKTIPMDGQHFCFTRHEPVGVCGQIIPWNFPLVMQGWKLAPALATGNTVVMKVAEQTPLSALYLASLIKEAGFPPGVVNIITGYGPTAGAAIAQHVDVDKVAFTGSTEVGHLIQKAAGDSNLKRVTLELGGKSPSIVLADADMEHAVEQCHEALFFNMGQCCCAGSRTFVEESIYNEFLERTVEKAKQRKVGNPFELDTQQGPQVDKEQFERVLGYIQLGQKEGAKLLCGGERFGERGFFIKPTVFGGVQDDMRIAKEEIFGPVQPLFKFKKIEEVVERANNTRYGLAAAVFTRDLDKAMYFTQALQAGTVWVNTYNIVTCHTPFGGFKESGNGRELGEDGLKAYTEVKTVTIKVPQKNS
UniProt Q9UKV3, sequence (Q9UKV3 whole entry, looked up): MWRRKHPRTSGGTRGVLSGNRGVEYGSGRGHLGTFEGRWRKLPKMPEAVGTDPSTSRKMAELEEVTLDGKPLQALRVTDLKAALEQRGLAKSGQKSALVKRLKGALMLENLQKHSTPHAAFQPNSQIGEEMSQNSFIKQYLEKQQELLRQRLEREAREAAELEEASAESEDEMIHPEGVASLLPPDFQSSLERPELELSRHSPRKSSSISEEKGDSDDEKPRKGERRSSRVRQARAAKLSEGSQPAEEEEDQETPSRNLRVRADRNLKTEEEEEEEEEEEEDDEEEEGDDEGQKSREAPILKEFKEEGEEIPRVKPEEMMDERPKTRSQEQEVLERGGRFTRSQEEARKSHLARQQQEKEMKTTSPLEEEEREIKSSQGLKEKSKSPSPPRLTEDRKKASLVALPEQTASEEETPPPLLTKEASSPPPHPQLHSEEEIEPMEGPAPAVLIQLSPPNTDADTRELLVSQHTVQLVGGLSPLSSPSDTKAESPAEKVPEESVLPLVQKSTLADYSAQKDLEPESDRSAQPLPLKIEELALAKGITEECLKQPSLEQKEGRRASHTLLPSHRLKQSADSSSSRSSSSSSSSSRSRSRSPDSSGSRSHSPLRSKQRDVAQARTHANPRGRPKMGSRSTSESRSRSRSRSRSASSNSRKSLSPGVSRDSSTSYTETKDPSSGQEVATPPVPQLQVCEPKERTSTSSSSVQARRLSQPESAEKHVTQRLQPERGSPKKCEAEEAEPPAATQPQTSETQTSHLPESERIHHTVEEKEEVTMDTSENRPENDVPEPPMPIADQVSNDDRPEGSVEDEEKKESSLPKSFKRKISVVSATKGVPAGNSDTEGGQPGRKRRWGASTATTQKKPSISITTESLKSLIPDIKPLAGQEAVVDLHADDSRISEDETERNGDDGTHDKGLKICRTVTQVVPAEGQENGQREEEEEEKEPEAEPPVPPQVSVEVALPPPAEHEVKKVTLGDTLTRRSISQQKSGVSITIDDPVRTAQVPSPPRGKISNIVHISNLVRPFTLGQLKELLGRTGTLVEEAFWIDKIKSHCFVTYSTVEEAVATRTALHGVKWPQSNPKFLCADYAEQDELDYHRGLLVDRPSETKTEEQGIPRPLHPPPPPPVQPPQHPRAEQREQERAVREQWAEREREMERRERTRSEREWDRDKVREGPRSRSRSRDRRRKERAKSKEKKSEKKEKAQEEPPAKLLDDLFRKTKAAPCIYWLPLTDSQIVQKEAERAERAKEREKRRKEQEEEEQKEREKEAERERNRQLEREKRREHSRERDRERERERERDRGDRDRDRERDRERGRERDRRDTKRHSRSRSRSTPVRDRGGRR
UniProt Q12904, sequence (Q12904 whole entry, looked up): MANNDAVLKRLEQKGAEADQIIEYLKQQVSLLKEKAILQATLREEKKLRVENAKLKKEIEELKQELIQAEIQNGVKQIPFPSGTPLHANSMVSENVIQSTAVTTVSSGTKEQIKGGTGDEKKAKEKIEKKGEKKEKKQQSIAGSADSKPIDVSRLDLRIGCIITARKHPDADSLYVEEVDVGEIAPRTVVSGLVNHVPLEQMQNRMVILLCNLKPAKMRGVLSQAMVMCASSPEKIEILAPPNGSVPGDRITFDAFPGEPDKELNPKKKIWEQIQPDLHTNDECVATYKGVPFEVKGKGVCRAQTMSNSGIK
UniProt O00170, sequence (O00170 whole entry, looked up): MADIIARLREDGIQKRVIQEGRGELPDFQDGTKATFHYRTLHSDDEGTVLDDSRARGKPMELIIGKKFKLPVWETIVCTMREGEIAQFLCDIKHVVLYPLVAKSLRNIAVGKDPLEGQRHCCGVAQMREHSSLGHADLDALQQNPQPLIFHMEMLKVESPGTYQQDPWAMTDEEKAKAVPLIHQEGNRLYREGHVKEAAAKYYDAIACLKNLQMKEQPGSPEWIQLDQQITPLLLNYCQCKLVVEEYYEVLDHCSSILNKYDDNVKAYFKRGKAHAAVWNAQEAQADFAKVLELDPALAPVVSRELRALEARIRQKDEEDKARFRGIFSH
UniProt O43823, sequence (O43823 whole entry, looked up): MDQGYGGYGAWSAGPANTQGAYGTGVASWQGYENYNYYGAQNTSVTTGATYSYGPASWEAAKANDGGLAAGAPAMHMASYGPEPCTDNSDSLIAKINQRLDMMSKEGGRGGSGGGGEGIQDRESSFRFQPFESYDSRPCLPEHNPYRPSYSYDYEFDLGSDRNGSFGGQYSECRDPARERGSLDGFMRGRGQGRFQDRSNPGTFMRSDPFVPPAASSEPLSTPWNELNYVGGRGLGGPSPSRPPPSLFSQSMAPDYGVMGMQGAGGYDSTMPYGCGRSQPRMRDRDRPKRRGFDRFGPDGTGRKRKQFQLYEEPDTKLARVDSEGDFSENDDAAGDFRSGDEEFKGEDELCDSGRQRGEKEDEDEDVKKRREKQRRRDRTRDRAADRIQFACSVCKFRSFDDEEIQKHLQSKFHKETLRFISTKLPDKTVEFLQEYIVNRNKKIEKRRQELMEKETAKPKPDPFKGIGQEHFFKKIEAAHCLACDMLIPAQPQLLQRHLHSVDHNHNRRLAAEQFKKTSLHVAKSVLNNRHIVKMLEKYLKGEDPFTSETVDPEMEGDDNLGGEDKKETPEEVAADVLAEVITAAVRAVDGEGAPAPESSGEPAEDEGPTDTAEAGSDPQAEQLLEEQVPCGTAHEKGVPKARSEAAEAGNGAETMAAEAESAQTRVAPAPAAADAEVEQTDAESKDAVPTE
UniProt O95870, sequence (O95870 whole entry, looked up): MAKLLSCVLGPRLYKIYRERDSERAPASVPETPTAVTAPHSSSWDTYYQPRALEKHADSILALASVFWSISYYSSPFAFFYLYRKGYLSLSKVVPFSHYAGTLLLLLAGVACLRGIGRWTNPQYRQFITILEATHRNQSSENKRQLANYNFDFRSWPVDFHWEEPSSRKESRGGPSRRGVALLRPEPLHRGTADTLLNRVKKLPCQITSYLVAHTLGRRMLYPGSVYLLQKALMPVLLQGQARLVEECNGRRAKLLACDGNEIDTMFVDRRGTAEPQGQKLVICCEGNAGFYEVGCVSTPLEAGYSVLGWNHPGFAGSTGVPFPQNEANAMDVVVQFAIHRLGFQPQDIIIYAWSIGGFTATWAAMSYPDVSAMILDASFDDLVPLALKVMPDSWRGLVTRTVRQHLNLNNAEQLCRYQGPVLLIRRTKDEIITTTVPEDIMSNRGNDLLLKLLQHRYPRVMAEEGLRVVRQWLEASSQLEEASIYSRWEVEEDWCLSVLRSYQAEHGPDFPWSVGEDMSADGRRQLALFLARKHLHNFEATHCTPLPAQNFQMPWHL
UniProt P27144, sequence (P27144 whole entry, looked up): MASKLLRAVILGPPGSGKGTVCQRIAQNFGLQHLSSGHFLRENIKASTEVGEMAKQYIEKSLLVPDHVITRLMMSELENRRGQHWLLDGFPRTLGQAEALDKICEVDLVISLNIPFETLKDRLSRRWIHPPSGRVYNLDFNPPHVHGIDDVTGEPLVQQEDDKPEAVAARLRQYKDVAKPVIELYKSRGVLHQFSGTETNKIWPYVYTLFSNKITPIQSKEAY

For the target ADRM1 (UniProt Q16186), the log2 fold change with lapatinib is -0.009; with pictilisib it was -0.012; with crizotinib it was -0.05; in [1], 0.019; with duvelisib, 0.03; in the test with gandotinib, -0.014. Also, the log2 fold change in the test with tozasertib is -0.019; with doramapimod, 0.042; with bafetinib it was 0.006; in test [2] it was 0.02.

AGPS (UniProt O00116): the log2 fold change in the test with lapatinib was -0.017; with pictilisib, -0.049; in the test with crizotinib it was -0.02; in test [1] it was -0.033; with duvelisib it was -0.011; in the test with gandotinib, 0.019. Besides, the log2 fold change with tozasertib is 0.015; with doramapimod, 0.025; with bafetinib it was 0.002; in [2], 0.083.

Consider ACIN1 isoform 5 (UniProt Q9UKV3), for which the log2 fold change with lapatinib was 0.012; in the test with pictilisib, -0.024; with crizotinib it was 0.034; in test [1], 0.022; with duvelisib, -0.002; with gandotinib, -0.003. Besides, the log2 fold change with tozasertib is 0.003; with doramapimod, 0.01; with bafetinib, -0.013; in [2] it was 0.002.

Regarding ABCF3 (UniProt Q9NUQ8), the log2 fold change in the test with lapatinib was -0.019; with pictilisib, 0.006; in the test with crizotinib it was -0.033; in test [1] it was 0.02; with duvelisib it was 0.018; in the test with gandotinib it was -0.075. Moreover, the log2 fold change was 0.063 in the test with tozasertib, 0.011 with doramapimod, -0.062 with bafetinib and 0.017 in [2].

Regarding ABHD12 isoform 2 (UniProt Q8N2K0), the log2 fold change was -0.006 with lapatinib; -0.069 with pictilisib; -0.04 with crizotinib; 0.078 in test [1]; -0.057 with duvelisib; -0.095 with gandotinib. Also, the log2 fold change in the test with tozasertib is 0.06; in the test with doramapimod, 0.04; with bafetinib, 0.062; in test [2] it was -0.063.

As to AIMP2 (UniProt Q13155), the log2 fold change in the test with lapatinib is -0.006; with pictilisib, 0.015; with crizotinib, -0.047; in test [1], 0.05; in the test with duvelisib, -0.018; with gandotinib it was -0.12. The log2 fold change was 0.041 with tozasertib, 0.029 with doramapimod, -0.03 with bafetinib and -0.032 in [2].

As to ABHD16A (UniProt O95870), the log2 fold change is 0.032 in the test with lapatinib; 0.028 with pictilisib; 0.018 with crizotinib; 0.006 in [1]; -0.078 with duvelisib; 0.081 in the test with gandotinib. Besides, the log2 fold change with tozasertib is -0.072; with doramapimod it was 0.013; in the test with bafetinib it was 0.018; in test [2], -0.021.

With ALDH1B1 (UniProt P30837), the log2 fold change was -0.012 with lapatinib; 0.008 with pictilisib; -0.007 with crizotinib; -0.024 in test [1]; 0.058 with duvelisib; 0.052 with gandotinib. The log2 fold change with tozasertib is 0.021; with doramapimod it was -0.017; in the test with bafetinib, -0.049; in test [2] it was -0.041.

As for AIP (UniProt O00170), the log2 fold change with lapatinib was -0.004; in the test with pictilisib it was -0.026; with crizotinib, 0.021; in test [1], 0.41 (active); in the test with duvelisib it was -0.031; with gandotinib, -0.019. Besides, the log2 fold change with tozasertib was -0.012; in the test with doramapimod it was -0.022; with bafetinib, 0.055; in [2] it was -0.043.

Consider ARHGEF1 (UniProt M0QZR4), for which the log2 fold change with lapatinib is 0.006; with pictilisib, -0.011; in the test with crizotinib, -0.041; in test [1], -0.038; with duvelisib, -0.007; with gandotinib, -0.012. In addition, the log2 fold change with tozasertib was 0.029; with doramapimod, 0.02; in the test with bafetinib it was -0.019; in test [2], 0.106.

On to AK4 (UniProt P27144), for which the log2 fold change with lapatinib was -0.003; in the test with pictilisib, -0.033; with crizotinib, 0.028; in test [1], -0.027; in the test with duvelisib, 0.014; with gandotinib, -0.019. For the same target, the log2 fold change in the test with tozasertib is 0.052; in the test with doramapimod, 0.03; with bafetinib, -0.024; in test [2], 0.012.

Consider AKAP8 (UniProt O43823), for which the log2 fold change is 0.008 with lapatinib; -0.126 with pictilisib; 0.023 with crizotinib; 0.035 in test [1]; 0.022 with duvelisib; 0.003 in the test with gandotinib. The log2 fold change is 0.017 with tozasertib, -0.071 in the test with doramapimod, -0.119 with bafetinib and 0.039 in [2].

Take AIMP1 isoform 2 (UniProt Q12904): the log2 fold change with lapatinib is -0.019; in the test with pictilisib, -0.004; with crizotinib, -0.05; in [1] it was 0.023; with duvelisib, 0.007; in the test with gandotinib it was -0.085. For the same target, the log2 fold change was -0.008 with tozasertib, -0.015 in the test with doramapimod, -0.041 with bafetinib and -0.012 in [2].

As to ABCD3 (UniProt P28288), the log2 fold change is 0.179 with lapatinib; -0.019 in the test with pictilisib; -0.063 with crizotinib; 0.014 in test [1]; 0.019 with duvelisib; 0.079 in the test with gandotinib. Also, the log2 fold change with tozasertib is 0.098; with doramapimod it was -0.002; with bafetinib it was 0.027; in test [2], -0.006.
